Records with an inconclusive call do not appear. Activity calls are given as the source filed them. How the source made its calls: active means hit-call score of the fitted dose curve at least 0.9, where 1 is the maximum; inconclusive means response in the unintended direction; inactive means score below 0.9.

THRA (gene 7067), sequence (P10827 whole entry, looked up): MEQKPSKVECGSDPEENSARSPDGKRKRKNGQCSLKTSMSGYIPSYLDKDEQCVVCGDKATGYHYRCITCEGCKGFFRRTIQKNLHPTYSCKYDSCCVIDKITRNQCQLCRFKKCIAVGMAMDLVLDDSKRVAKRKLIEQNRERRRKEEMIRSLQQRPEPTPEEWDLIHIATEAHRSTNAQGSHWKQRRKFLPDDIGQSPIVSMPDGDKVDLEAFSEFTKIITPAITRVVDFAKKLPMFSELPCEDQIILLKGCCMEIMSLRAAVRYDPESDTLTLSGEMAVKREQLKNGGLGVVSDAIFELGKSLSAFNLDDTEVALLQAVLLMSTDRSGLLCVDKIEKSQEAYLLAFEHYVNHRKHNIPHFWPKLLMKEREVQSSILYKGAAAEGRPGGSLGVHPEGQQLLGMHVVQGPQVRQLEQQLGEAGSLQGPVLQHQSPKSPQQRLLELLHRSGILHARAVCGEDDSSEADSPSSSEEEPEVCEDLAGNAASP

This assay has as its target THRA (gene 7067) (UniProt P10827). Kind of assay: TOX21_TRA_COA_Antagonist_Followup_ratio: Tox21 Thyroid Hormone Receptor alpha Antagonism through Coactivator Recruitment Follow-Up Assay, Ratio (AID 2283953). From the text: TOX21_TRa_COA_Antagonist_Followup is a secondary assay for specificity for the TOX21_TR_GH3_LUC_Agonist assay. The LanthaScreen TR-FRET TR coactivator assay kits were used to determine TR activity in a cell-free functional assay. A time-resolved fluorescence resonance energy transfer (TR-FRET) signal was indicative of coactivator (SRC-2) recruitment.TOX21_TRA_COA_Antagonist_Followup_ratio is assay component calculated in the TOX21_TRA_COA_Antagonist_Followup assay. The TR-FRET ratio of acceptor emission (ch2) to donor emission (ch1) is indicative of the resonance energy transfer to the fluorescein tag on the coactivator peptide following recruitment to the receptor.Data from the assay component TOX21_TRA_COA_Antagonist_Followup_ratio was analyzed into 1 assay endpoint. This assay endpoint, TOX21_TRA_COA_Antagonist_Followup_ratio, was analyzed in the positive analysis fitting direction relative to DMSO as the negative control and baseline of activity. Using a type of inducible reporter, loss-of-signal activity can be used to understand changes in the reporter gene as they relate to the gene THRA. Furthermore, this assay endpoint can be referred to as a primary readout, because this assay has produced multiple assay endpoints and this ratio serves a reporter gene function to understand target activity. To generalize the intended target to other relatable targets, this assay endpoint is annotated to the nuclear receptor intended target family, where the subfamily is non-steroidal.
Cell Media Required: Growth (90% DMEM/F-12, 10% Fetal Bovine Calf Serum, 100U/ml Penicillin, 100 ug/ml Streptomycin), Assay (10ng/mL sodium selenite, 10 ug/mL humanapo-transferrin, 10 uM ethanolamine, 10 ug/mL insulin, 500 ug/mL bovine serum albumin (BSA))Assay Protocol: 4 uL mixture of the receptor LBDs expressed as glutathione S-transferase (GST) fusion proteins (2.5 nM for TRa and 5.0 nM for TRb) and BSA (0.10%; Sigma-Aldrich) were incubated with 23 nL of control or test compound. A time-resolved fluorescence resonance energy transfer(TR-FRET) signal was indicative of coactivator recruitment using a 2 uL mixture of fluoresce in-labeled SRC-2 peptide (200 nM) and terbium-labeled anti-GST antibody (2nM), which transferred resonance energy to the fluorescein tag on the coactivator peptide following recruitment to the receptor. Fluorescence emission ratios (520:495 nm) were collected by an Envision plate reader (excitation at 340 nm and emissions at 495 and 520 nm), and the measured values were normalized to 0% activity using DMSO-only wells and 100 activity using T3 control wells.
As to `C/C=C1/C(=O)C[C@H]2[C@@H]3CCC4=CC(=O)CC[C@]4(C)[C@H]3CC[C@]12C`, the outcome was inactive.
Then `C#C[C@]1(O)CC[C@H]2[C@@H]3CCC4=C(CCC(=O)C4)[C@H]3CC[C@@]21C`, with “inactive”.
Consider `CC(=O)OCC(=O)[C@H]1CC[C@H]2[C@@H]3CCC4=CC(=O)CC[C@]4(C)[C@H]3CC[C@]12C`, for which the outcome was inactive.
The result for `COc1ccc2c(c1)N(C[C@H](C)CN(C)C)c1ccccc1S2` reads “inactive”; that for `CC(=O)O[C@@]12CO[C@@H]1C[C@H](O)[C@@]1(C)C(=O)[C@H](O)C3=C(C)[C@@H](OC(=O)[C@H](O)[C@@H](NC(=O)OC(C)(C)C)c4ccccc4)C[C@@](O)([C@@H](OC(=O)c4ccccc4)[C@H]21)C3(C)C`, “inactive”; that for `CCCCCCC[N+](CC)(CC)CCCCc1ccc(Cl)cc1`, “inactive”.
Then `O=C1c2ccccc2-c2n[nH]c3cccc1c23`, with “inactive”.
Then `Cc1ccc(Nc2nccc(N(C)c3ccc4c(C)n(C)nc4c3)n2)cc1S(N)(=O)=O`, with “inactive”; and `COc1cc(NCc2ccc3nc(N)nc(N)c3c2C)cc(OC)c1OC`, with “inactive”; and `O=C(O)c1cccnc1Nc1cccc(C(F)(F)F)c1`, with “inactive”.
As for `COc1cc(C(=O)NC2CCCNC2)cc(OC)c1OC` (centres undefined), the result was inactive.
For the molecule `CN1CCCC(CC2c3ccccc3Sc3ccccc32)C1` (centres undefined), the result was inactive.
For the molecule `O=C1OC(OC(=O)c2cccnc2Nc2cccc(C(F)(F)F)c2)c2ccccc21` (centres undefined), the result was inactive.
Then `COC(=O)Nc1nc2ccc(S(=O)c3ccccc3)cc2[nH]1` (centres undefined), with “inactive”.

Values taken from PubChem BioAssay (EPA / NIEHS).
